The source of these data is PubChem BioAssay (NCATS).

Records with an inconclusive call do not appear. A call without a number means that no potency is given here. The source made the active and inactive calls. Calls come from the whole dose curve; as a rule, active = well fitted cell-killing curve with a large enough effect; inconclusive = small, poorly fitted or top-dose-only effect; inactive = flat fitted curve, though single readings scatter.

The nature of this experiment: qHTS of pediatric cancer cell lines to identify multiple opportunities for drug repurposing: Primary screen for Rh18 cells (AID 1347102). Note: nearly all actives have a fitted effect of over 65% in size. Particulars: Rh18 rhabdomyosarcoma viability, CellTiter-Glo luminescence, 48 h; series mostly up to 46 µM. A digest of the protocol: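 Viability after 48 h compound treatment at 37C, 500-1,000 cells/well, read as ATP luminescence with CellTiter-Glo. Primary screens used 11-point (MIPE, 0.78 nM-46 µM) or 8-point (NPC, 0.59 nM-46 µM) final concentrations; follow-up screens used 11-point dilutions.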
Regarding `CCCOC(=O)c1ccc(O)cc1`, the Potency result was “inactive”. Regarding `O=C(O)Cc1cccc(-c2cc(CCCCCCc3ccc(O[C@H]4O[C@H](CO)[C@@H](O)[C@H](O)[C@@H]4O)c(-c4cccc(CC(=O)O)c4)c3)ccc2O[C@H]2O[C@H](CO)[C@@H](O)[C@H](O)[C@@H]2O)c1`, the activity change, negative = cytotoxic is 18.6% [at 0.597 µM] (inactive).

Consider `O=C(O)/C=C\C(=O)O`, for which the Potency result was “inactive”. As for `CC(C(=O)O)c1ccc2c(c1)[nH]c1ccc(Cl)cc12` (stereo not given), the Potency entry is “inactive”.

In the case of `COc1ccc(-c2cc(=S)ss2)cc1`, the Potency result was “inactive”.

On to `O=C(CCN1CCN(CCO)CC1)N1c2ccccc2Sc2ccc(C(F)(F)F)cc21`, for which the Potency entry was “inactive”. On the same count and under the same terms, the entry for `c1ccc2sc(SN3CCOCC3)nc2c1` is “inactive”. The same measure, in the same setting: the entry for `O=C(OCc1ccccc1)c1ccccc1` is “inactive”. The same measure, in the same setting: for `Nc1c(CC(=O)O)cccc1C(=O)c1ccc(Br)cc1` the value was “inactive”. As for `CC(=O)c1ccc(OCC(=O)N2CCCCC2)cc1`, the Potency entry is “inactive”. As for `CNC(=O)c1c(I)c(NC(=O)CCCCC(=O)Nc2c(I)c(C(=O)O)c(I)c(C(=O)NC)c2I)c(I)c(C(=O)O)c1I`, the Potency entry was “inactive”. Still for that read-out and setting: for `O=C(O)c1cc(O)c(O)c(O)c1` the value was “inactive”; for `C=CCCCCCCCCC(=O)O`, “inactive”. Take `Cc1ccc(C(=O)c2ccc(CC(=O)O)n2C)cc1`: the Potency entry is “inactive”.

In the case of `Nc1cc(-c2ccncc2)c[nH]c1=O`, the Potency result is “inactive”. For the compound `COc1ccnc2c1CCCCC2S(=O)c1nc2ccccc2[nH]1` (stereo not given), the Potency result was “inactive”. Still for that read-out and setting: the entry for `N=C(N)N` is “inactive”; for `CCCCCCCC/C=C/C(=O)O` it is “inactive”; for `Nc1ccc(C(=O)O)c(O)c1` it is “inactive”. Same read-out and setting: for `CC1(C)S[C@@H]2[C@H](NC(=O)[C@H](N)c3ccccc3)C(=O)N2[C@H]1C(=O)O` the value was “inactive”.
